Results: PubChem BioAssay AID651739 (Broad Institute, 2012)
Hit rate of the full screen: of about 5,600 compounds, about 4,100 (73%) were called active. Roughly 4% stayed inconclusive and do not appear here.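 How the source made its calls: active means mean replicate inhibition above about 95% and at least 55% of replicates individually reaching it (limit read from the data); inconclusive means only one of the two criteria is met; inactive means neither criterion is met.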 So high a share suggests a set chosen from earlier hits. These entries were drawn from the full list.

Assay: T. cruzi intracellular proliferation inhibitors, confirmation, cell-based, NIH3T3 host, beta-gal parasite, luminescence, cherry-pick (AID 651739)
Settings: T. cruzi beta-gal in NIH3T3, GalScreen luminescence, 90 h; at 8.35 µM; active compounds read high

Row | Structure (SMILES) | inhibition
1 | C[C@H](CO)N1C[C@H](C)[C@@H](CN(C)C(=O)Nc2ccnc(N3CCOCC3)c2)OCc2ccccc2-c2ccccc2C1=O | 100% (active)
2 | C[C@H](CO)N1C[C@H](C)[C@H](CN(C)Cc2ccncc2)Oc2cc(-c3ccncc3)ccc2S1(=O)=O | 92.9% (inactive)
3 | Cc1ccccc1-c1ccc([C@H]2[C@H]3CN(S(=O)(=O)c4ccc(F)cc4)CCCCN3[C@H]2CO)cc1 | 97.2% (active)
4 | C[C@@H]1CN([C@H](C)CO)S(=O)(=O)c2ccc(C#CC3CCCC3)cc2O[C@@H]1CN(C)C(=O)Cc1ccncc1 | 92.6% (inactive)
5 | O=C(c1ccccc1F)N1C[C@H]2[C@@H](c3ccccc31)[C@@H](CO)N2C(=O)c1ccc(F)cc1 | 46.6% (inactive)
6 | COc1ccccc1-c1ccc2c(c1)O[C@H](CN(C)S(=O)(=O)c1ccc(C)cc1)[C@@H](C)CN([C@H](C)CO)S2(=O)=O | 93.9% (inactive)
7 | CC(C)(C)[S@@](=O)N1Cc2cc(C(=O)NCc3ccc4c(c3)OCO4)nc(-c3cccc(-c4ccccc4)c3)c2[C@H]1CCO | 105% (active)
8 | C[C@@H]1CN([C@@H](C)CO)C(=O)c2cc(NC(=O)Nc3ccc(C(F)(F)F)cc3)ccc2O[C@@H](C)CCCCO[C@H]1CN(C)C(=O)c1ccccc1 | 105% (active)
9 | C[C@@H]1CCCCO[C@H](CN(C)C(=O)Nc2cccc3ccccc23)[C@H](C)CN([C@H](C)CO)C(=O)c2cc(NS(=O)(=O)c3cccs3)ccc2O1 | 103% (active)
10 | N#Cc1cccc(-c2ccc([C@H]3[C@H](CO)N4CCCCN(C(=O)Nc5cccc(F)c5)C[C@@H]34)cc2)c1 | 94.2% (inactive)
11 | C[C@H]1CN([C@@H](C)CO)S(=O)(=O)c2ccc(C#Cc3cccc(F)c3)cc2O[C@@H]1CN(C)S(=O)(=O)c1cn(C)cn1 | 102% (active)
12 | COc1cccc(S(=O)(=O)N2C[C@@H](O)COC[C@@H]3O[C@H](CC(=O)Nc4ccccc4)CC[C@H]32)c1 | 62.3% (inactive)
13 | C[C@H](CO)N1C[C@H](C)[C@@H](CN(C)C(=O)Nc2cc(F)ccc2F)Oc2cc(C#CC3CC3)ccc2S1(=O)=O | 108% (active)
14 | CC(C)CC#Cc1ccc2c(c1)O[C@H](CN(C)C(=O)C1CC1)[C@@H](C)CN([C@@H](C)CO)S2(=O)=O | 111% (active)
15 | C[C@H]1CCCCO[C@H](CN(C)Cc2ccc(C(F)(F)F)cc2)[C@@H](C)CN([C@@H](C)CO)C(=O)c2cc(NC(=O)C3CCCCC3)ccc2O1 | 100% (active)
16 | Cc1noc(C)c1S(=O)(=O)Nc1ccc2c(c1)C(=O)N([C@@H](C)CO)C[C@H](C)[C@@H](CN(C)C(=O)Nc1cccc3ccccc13)OCCCC[C@H](C)O2 | 99.4% (active)
17 | C[C@H]1CN([C@@H](C)CO)C(=O)c2cc(C#CC3CCCCC3)cnc2O[C@H]1CN(C)S(=O)(=O)c1ccccc1 | 108% (active)
18 | Cc1cc(C(=O)Nc2cccc3c2O[C@@H](CN(C)Cc2ccc(C(=O)Nc4ccccc4N)cc2)[C@H](C)CN([C@@H](C)CO)C3=O)n(C)n1 | 105% (active)
19 | CCCNC(=O)N(C)C[C@@H]1Oc2ncc(C#Cc3ccccc3F)cc2C(=O)N([C@@H](C)CO)C[C@H]1C | 112% (active)
20 | C[C@@H]1CCCCO[C@H](CN(C)C(=O)NC2CCCCC2)[C@H](C)CN([C@H](C)CO)C(=O)c2cc(NS(=O)(=O)c3ccc(Cl)cc3)ccc2O1 | 106% (active)
21 | COCC(=O)N1[C@H](CO)[C@@H](c2ccc(C#Cc3ccccc3F)cc2)[C@@H]1C#N | 107% (active)

Row | Structure (SMILES) | inhibition
22 | C[C@@H]1CN([C@H](C)CO)C(=O)c2cc(C#CC3CCCCC3)cnc2O[C@@H]1CN(C)C(=O)NC1CCCC1 | 103% (active)
23 | COc1cccc(S(=O)(=O)Nc2ccc3c(c2)[C@H]2C[C@H](CC(=O)NCc4ccc(Cl)cc4)O[C@H](CO)[C@H]2O3)c1 | 104% (active)
24 | C[C@H](CO)N1C[C@H](C)[C@@H](CN(C)C(=O)C2CCCCC2)Oc2cc(-c3ccccc3)ccc2S1(=O)=O | 107% (active)
25 | COc1ccc(NC(=O)N(C)C[C@H]2OCCCC[C@H](C)Oc3ccc(NC(=O)Nc4ccc(C(F)(F)F)cc4)cc3C(=O)N([C@@H](C)CO)C[C@@H]2C)cc1 | 103% (active)
26 | OC[C@H]1[C@H](c2ccc(-c3cccc(F)c3)cc2)[C@@H]2CN(Cc3cncnc3)CCCCN12 | 82.2% (inactive)
27 | CN(C)C(=O)c1ccc(-c2ccc3c(c2)[C@H]2[C@H](CCN2C(=O)c2ccc4c(c2)OCO4)[C@H](CO)N3)cc1 | 100% (active)
28 | C[C@@H]1CN([C@@H](C)CO)C(=O)c2cc(NC(=O)Nc3cccc4ccccc34)ccc2O[C@H]1CN(C)Cc1ccc(Cl)c(Cl)c1 | 97.9% (active)
29 | C[C@@H]1CN([C@@H](C)CO)S(=O)(=O)c2ccc(C#Cc3ccccc3)cc2O[C@@H]1CN(C)C(=O)Nc1ccccc1 | 103% (active)
30 | CC(C)NC(=O)Nc1ccc2c(c1)C(=O)N([C@@H](C)CO)C[C@H](C)[C@H](CN(C)S(=O)(=O)c1ccc(Cl)cc1)OCCCC[C@H](C)O2 | 104% (active)
31 | C[C@H]1CN([C@@H](C)CO)C(=O)Cc2cc(NC(=O)Cc3cn(C)c4ccccc34)ccc2O[C@@H]1CN(C)Cc1ccc(C(F)(F)F)cc1 | 104% (active)
32 | O=C(c1cccnc1)N1CCCCN2[C@@H](CO)[C@H](c3ccc(C#Cc4ccccc4)cc3)[C@@H]2C1 | 112% (active)
33 | C[C@@H]1CCCCO[C@H](CN(C)C(=O)Nc2ccc(C(F)(F)F)cc2)[C@H](C)CN([C@H](C)CO)C(=O)c2cc(NC(=O)Nc3ccc(C(F)(F)F)cc3)ccc2O1 | 109% (active)
34 | O=C(Nc1ccccc1F)N1CCCCN2[C@H](CO)[C@@H](c3ccc(-c4cccnc4)cc3)[C@H]2C1 | 61.1% (inactive)
35 | C[C@@H]1CCCCO[C@@H](CN(C)C(=O)Nc2ccc(F)cc2)[C@H](C)CN([C@H](C)CO)C(=O)c2cc(NC(=O)Nc3cccc4ccccc34)ccc2O1 | 114% (active)
36 | CCc1cnc(N2[C@H](C#N)[C@H](c3ccc(C4=CCCC4)cc3)[C@@H]2CO)s1 | 106% (active)
37 | C[C@@H]1CCCCO[C@@H](CN(C)Cc2ccccc2)[C@H](C)CN([C@H](C)CO)C(=O)c2cc(NC(=O)Nc3cccc4ccccc34)ccc2O1 | 96.4% (active)
38 | C[C@H]1CN([C@@H](C)CO)S(=O)(=O)c2ccc(C#CCN(C)C)cc2O[C@@H]1CN(C)Cc1ccc(F)cc1 | 109% (active)
39 | Cc1ccc(-c2ccc3c(c2)O[C@H](CN(C)C)[C@@H](C)CN([C@H](C)CO)S3(=O)=O)cc1 | 88% (inactive)
40 | CN1c2ccc(-c3ccccc3)cc2[C@@H]2[C@@H](CCN2C(=O)c2ccncc2)[C@@H]1CO | 100% (active)
41 | COc1cccc(S(=O)(=O)N2CCCCN3[C@H](CO)[C@H](c4ccc(C#CC5CC5)cc4)[C@H]3C2)c1 | 105% (active)
